Source: PubChem BioAssay (National Center for Advancing Translational Sciences (NCATS))
VACV mCherry inh: inhibitors of vaccinia virus infection (mCherry reporter signal); Vaccinia virus mCherry reporter infection, fluorescence; Potency, µM (doses to about 36.5 µM), for the others: at the highest dose activity change, negative = inhibition, usual class: inhibitors; 310,000 tested, 0.63% active; calls by dose curve; tested in A549 cells; note: potency is the fitted concentration of half-maximal effect; nearly all actives have a fitted effect of over 35% in size
LASV entry inh: Lassa virus entry inhibition | Lassa virus pseudotype entry inhibition, cell reporter | Potency, µM (top dose mostly 37.9 µM), inactives show at the top dose activity change, negative = inhibition, usual class: inhibitors | 300,000 tested, 1.2% active | AID 540256; calls by dose curve; tested in HEK293 cells; note: potency is the fitted concentration of half-maximal effect; nearly all actives have a fitted effect of over 50% in size
Vaccinia Venus: vaccinia inhibition (Venus reporter) | Vaccinia virus Venus reporter expression, fluorescence | Potency, µM (series often up to 36.5 µM), without a hit: top-dose activity change, negative = inhibition, hits mostly inhibitors | 330,000 tested, 0.46% active | AID 720580; calls by dose curve; tested in A549 cells; note: potency is the fitted concentration of half-maximal effect; nearly all actives have a fitted effect of over 30% in size
MARV entry inh: Marburg virus entry inhibition; Marburg virus pseudotyped entry inhibition, cell reporter; Potency, µM (titrated, usually from 37.8 µM), without a hit: at the top dose activity change, negative = inhibition, actives largely listed as inhibitors; 300,000 tested, 1.8% active; AID 540276; calls by dose curve; tested in HEK293 cells; note: potency is the fitted concentration of half-maximal effect
HCMV inh: inhibitors of human cytomegalovirus. 410,000 tested, 4.5% active. activity change, negative = inhibition, % at 57.5 µM. HFF cells, HCMV-luciferase reporter, 72 h; hits give low values. AID 1259415; in the data active = activity change below about -60%; inconclusive = no clear call, values can overlap the other calls; inactive = above about -39%
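Human foreskin fibroblasts infected with luciferase-reporter HCMV at MOI 1 PFU/cell, compounds at two doses. Luciferase measured 72 h post infection; normalized to buffer-only basal and Salinomycin (10uM) controls.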
FMDV inh: antivirals against foot and mouth disease virus | 410,000 tested, 1.2% active | Potency, µM (highest dose often 57.9 µM), inactives show at the top dose activity change, negative = inhibition, hits mostly inhibitors | FMDV antiviral cell-based qHTS | AID 1159524; calls by dose curve; tested in HEK293T cells; note: read-out not given here; potency is the fitted concentration of half-maximal effect; nearly all actives have a fitted effect of over 45% in size
Active calls of the source: *; i = inactive; ? = inconclusive; · = no result given; ! = not active in a repeat; [ ] = remark or other dose. Sampled rows, rich in hits. Any-hit rate of the full collection: about 6.5%. % is set by controls: 0 for no effect and ±100 for the full control effect.

SMILES	VACV mCherry inh	LASV entry inh	Vaccinia Venus	MARV entry inh	HCMV inh	FMDV inh
C=C1C(=O)OC2C1CCC(C)C1C=CC(=O)C12C (stereo not given)	11µM*	?	?	11µM*	-97*	?
C=CCOc1c(Cl)cc(C(=S)N2CCCC2)cc1OCC	?	?	-26%	-8%	-76*	-18%
COc1ccc(-n2nc(C(=O)NCC(=O)Nc3cc(C)ccc3OC)c3ccccc3c2=O)c(OC)c1	-1%	6.3µM*	0%	2%[46.1 µM]	-5	-3%
CC(C)(CNC(=O)c1cnn(-c2nccc(-c3cc4ccccc4o3)n2)c1C1CC1)N1CCOCC1	0%	·	-1%	·	·	6%
CN(Cc1ccccc1)C(=O)c1[nH]cnc1C(=O)Nc1ccc(Cl)cc1	?	·	?	·	-31	0%
Cc1cccc(OCCN2C(=O)C(=O)c3cc(C)ccc32)c1	?	?	4%	?	-89*	7%
CC(=O)c1c(C)[nH]c(C(=O)Nc2ccc(Cl)c(S(=O)(=O)N3CCOCC3)c2)c1C	?	?	-26%	?	94	22µM*
COc1cc(C)ccc1OCc1cc(C(=O)NC2CCOCC2)no1	-13%	·	-15%	·	29	70%
COc1ccccc1NS(=O)(=O)c1cccc(C(=O)NC2CCN(Cc3ccccc3)CC2)c1	?	-28%	-10%	?	·	?
CCc1ccc(C(=O)Nc2cccc(-c3nc4cc(C(C)C)ccc4o3)c2)cc1	-3%	1%[46.1 µM]	1%	22%[46.1 µM]	14	1%
CC#CCN1c2ccccc2[C@]23CCC(=O)N(Cc4ccco4)C2=NC(C(=O)OC)=C(C(=O)OC)[C@H]13	·	·	·	-44%[14.2 µM]	·	·
COc1ccc(C(=O)/C=C/C(=O)N(CC(=O)NC2CCCCC2)Cc2ccccc2)c(O)c1	i	4µM*	-13%	?	-99*	8.9µM*
Cc1ccc(Cn2c(C(=O)O)c(CNC3CCCCCC3)c3ccc(C)cc32)cc1	-1%	7%[46.1 µM]	-4%	·	13	-1%
CCCOc1ncnc2c1[nH]c1ccc(OC)cc12	·	·	·	·	68	17%
O=C(NCc1ccccc1Cl)c1cnc2sc(N3CCOCC3)nn2c1=O	1%	25%[46.1 µM]	2%	·	6	-18%
O=C(NCc1ccc(Cl)cc1Cl)c1cccc(N2CCCS2(=O)=O)c1	-6%	-29%[46.1 µM]	-11%	-11%[46.1 µM]	-19	0%
CCOc1ccc(CCNC(=O)c2ccc(-n3c(C)cc4c3CCCC4)cc2)cc1OCC	?	?	?	·	-85*	-20%
Cc1ccc(NC(=O)c2ccc(Nc3c([N+](=O)[O-])cc([N+](=O)[O-])cc3[N+](=O)[O-])cc2)cc1	-23%	?	?	10µM*	-94*	13µM*
CCOc1ccc(/C=C2\SC(=S)N(CCC(=O)O)C2=O)cc1	-13%	-24%[46.1 µM]	-12%	?	-64*	0.32µM*
CN(C)Cc1c(O)ccc2[nH]cnc12	·	8%	-14%	0%	-95*	-13%
COc1cc(OC)c2c(=O)c(-c3ccccc3)coc2c1	-5%	·	-11%	·	·	22%
COc1cc2ccccc2cc1C(=O)N(CCN(C)C)c1nc2c(OC)ccc(OC)c2s1	-23%	?	?	?	-36	?
Cc1cc(C)c(NC(=O)C2CC(=O)N(C3CCCC3)C2)c(C)c1 (stereo not given)	·	·	·	·	-72*	-2%
CCOC(=O)c1ccccc1NC(=O)c1nn(C)c2c1COc1ccccc1-2	-14%	-9%[46.1 µM]	-17%	?	?	-11%
CC(=O)Nc1nc(-c2ccc([N+](=O)[O-])cc2)cs1	·	11%	·	2%	-85*	7%
SMILES	VACV mCherry inh	LASV entry inh	Vaccinia Venus	MARV entry inh	HCMV inh	FMDV inh
CCOc1cc(/C=C2\C(=O)N(Cc3ccc(C)cc3)C(C)=C2C(=O)OC)ccc1O	·	?	-19%	2%	23	35µM*
CCOC(=O)c1c(NC(=O)CSc2nc3cc(Cl)ccc3c(=O)n2Cc2ccco2)sc(C(=O)N(C)C)c1C	5%	?	-12%	?	-68*	-12%
CC(C)N1CCN(Cc2cccc([N+](=O)[O-])c2)CC1	i	?	-3%	6%[46.1 µM]	-40	19%
O=[N+]([O-])c1ccc(S(=O)(=O)NCc2nc3cccnc3n2Cc2ccccc2Cl)cc1	-10%	-5%[46.1 µM]	-14%	·	-30	5%
Cc1ccc(Cl)cc1N1CCN(C(c2ccc(C#N)cc2)c2nnnn2C2CCCC2)CC1 (stereo not given)	5%	-18%	3%	5.8µM*	?	-4%
CC1SC(=S)N(c2ccc(N(C)C)cc2)C1=O (stereo not given)	11µM*	4%[46.1 µM]	-29%	1%[46.1 µM]	-71*	0%
CCc1ccccc1NC(=O)CCS(=O)(=O)c1cccc2nonc12	-11%	4%[46.1 µM]	-1%	?	-1	-6%
Cc1cc(/C=C2\SC(=S)N(C)C2=O)c(C)n1-c1ccc(O)cc1	?	·	-18%	·	-97*	0.89µM*
CC(C)(C)C(=O)NC(=S)Nc1cccc(C(=O)O)c1	-15%	3%[46.1 µM]	-9%	?	-3	-3%
CN(C)c1ccc(/C=C/c2ccnc3cc(Cl)ccc23)cc1	-16%	·	47%	·	·	·
CN(C)c1ccc(/C=N/Nc2cccc(C(=O)O)c2)cc1	·	·	·	·	65	4µM*
Cc1cc(N2CCOCC2)n2cc(-c3ccccc3)nc2n1	i	0%	-5%	0%	32	-12%
COc1ccccc1C(=O)OCc1cc(=O)n2nc(C(C)C)sc2n1	-9%	-23%[46.1 µM]	-2%	·	1	45%
Nc1cccc2c1C(=O)N(C(=O)c1ccco1)C2=O	i	16%[46.1 µM]	-2%	3%[46.1 µM]	0	-15%
CCC(=O)C1=C(c2ccc(F)cc2)N(C(=O)CC)n2cnnc2S1	-13%[7.34 µM]	?	-4%[7.34 µM]	·	-82*	-6%
CCOc1ccc(S(=O)(=O)NCCC(=O)NCC2COc3ccccc3O2)cc1 (stereo not given)	·	·	·	·	5	12%
CC(=O)c1ccc(NC(=O)c2cc(C)nc3c2c(C)nn3-c2ccc(C)cc2)cc1	-20%	?	-15%	·	30	-16%
COc1cccc(NC(=S)Nc2cc(C)cc(C)n2)c1	-5%	8%	-4%	?	-67*	53%
C#CCNc1cccc2c1S(=O)(=O)N[C@H](C)CO2	·	·	·	·	15	·
O=C(NCCCn1ccnc1)C(=O)NCc1ccc(Cl)cc1	-1%	0%	9%	20%[46.1 µM]	17	0%
O=C(Cn1ncc2c([nH]c3ccccc32)c1=O)N1CCCCC1	·	·	·	·	-7	-6%
O=C(CCc1ccccc1)Nc1ccc(NC(=O)c2ccco2)cc1	-6%	?	-10%	23%	-24	·
Cc1cc(C)cc(C(=O)N(CCc2ccccc2)C2CC3CCC(C2)N3C)c1 (stereo not given)	-11%	?	?	3.2µM*	-28	-12%
Cc1ccc(NC(=O)CSc2nnc(C)n2-c2ccccc2)cc1	i	1%	-11%	-1%	4	-12%
Cc1nnc(N/N=C/c2ccc(-c3ccccc3F)o2)n1N	?	?	28µM*	?	-9	28%
